The record followed here is PubChem BioAssay (NCI).

Among the test systems are HCT-15 colon; HT29 colon; SNB-75 CNS; SNB-19 CNS; U251 CNS; PC-3 prostate; UACC-62 melanoma; LOX IMVI melanoma; SK-MEL-28 melanoma; SK-MEL-2 melanoma; EKVX NSCLC; SN12C renal; UO-31 renal; TK-10 renal; ACHN renal; CAKI-1 renal; MOLT-4 leukemia; SK-MEL-5 melanoma; A498 renal; CCRF-CEM leukemia.
Common to all, as to test: NCI-60 one-dose screen, 48 h (100 = growth as untreated, 0 = no growth, -100 = all killed)
Common to all, as to conditions: 10 µM unless noted

About 83,000 compounds went through this panel and 20% of them were active in at least one assay; those are over-represented in the sample as a whole.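 Assay: single dose, 48 h. Readout: percent growth (0 = no net growth; negative = cell death). Active: <10.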 Values without a mark were called inactive. Calls of active or inactive are those of the source.

In the case of `O=c1c2cc(F)ccc2sc2c(N3CCNCC3)nc3ccccc3c12`, the growth in the experiment with HCT-15 colon was -40.7% (active); with HT29 colon, -37.7% (active); with SNB-75 CNS, 70.2%; in the experiment on SNB-19 CNS it was 65.3%; with U251 CNS it was -24.2% (active); in the experiment with PC-3 prostate, 48.7%. Moreover, the growth in the experiment on UACC-62 melanoma is 59.5%; with LOX IMVI melanoma, -99.1% (active); in the experiment with SK-MEL-28 melanoma, 57.7%; with SK-MEL-2 melanoma it was 103%; in the experiment with EKVX NSCLC, 72.5%; in the experiment with SN12C renal it was 61.7%. The growth is 28.8% with UO-31 renal; 58.8% in the experiment with TK-10 renal; 7.74% (active) in the experiment on ACHN renal; -48.4% (active) with CAKI-1 renal; -33.5% (active) in the experiment with MOLT-4 leukemia.
Take `Cc1c(C(=O)NCCN2CCOCC2)cn2ncnc(Oc3ccc(NC(=O)Nc4ccc(Cl)c(C(F)(F)F)c4)cc3)c12`: the growth is 21.8% in the experiment with HCT-15 colon; 7.93% (active) with HT29 colon; 22.4% with SNB-75 CNS; 20% in the experiment on SNB-19 CNS; 14.5% with U251 CNS; 11.4% with PC-3 prostate. Also, the growth in the experiment with SK-MEL-5 melanoma is 6.48% (active); in the experiment with SK-MEL-28 melanoma, 16.1%; in the experiment on SK-MEL-2 melanoma, -20.8% (active); with EKVX NSCLC, 25.2%; in the experiment on SN12C renal, 21.2%; in the experiment with UO-31 renal it was 52.7%. Besides, the growth in the experiment on TK-10 renal was 32.2%; in the experiment with ACHN renal, 13.6%; with CAKI-1 renal, 30.3%; with A498 renal, -5.16% (active); with CCRF-CEM leukemia, 9.09% (active); in the experiment with MOLT-4 leukemia, -3.35% (active).
In the case of `C[C@]12CC[C@@H]3c4cc(OC(F)F)c(OS(N)(=O)=O)cc4CC[C@H]3[C@@H]1CC[C@@H]2O`, the growth with HCT-15 colon was 13.2%; with HT29 colon, 13.9%; in the experiment on SNB-75 CNS, -15.7% (active); in the experiment with SNB-19 CNS, 48.4%; with U251 CNS, 28.2%; in the experiment on PC-3 prostate it was 25.5%. Also, the growth with UACC-62 melanoma was 55.7%; in the experiment on LOX IMVI melanoma it was 28.6%; with SK-MEL-28 melanoma, 53.6%; in the experiment with SK-MEL-2 melanoma, 46.3%; with EKVX NSCLC, 40.2%; in the experiment on SN12C renal, 32.6%. For the same compound, the growth was 40.1% in the experiment with UO-31 renal; 94.2% in the experiment on TK-10 renal; 44.9% with ACHN renal; 41.4% with CAKI-1 renal; -8.42% (active) in the experiment with A498 renal; 16.5% with CCRF-CEM leukemia.
On to `Fc1cc(-c2nnc3sc(-c4ccc(Cl)cc4Cl)nn23)c(Cl)cc1Cl`, for which the growth is 90.7% with HCT-15 colon; 72.1% with HT29 colon; 49.1% in the experiment on SNB-75 CNS; 79.5% in the experiment on SNB-19 CNS; 75.5% with U251 CNS; 94.4% in the experiment on PC-3 prostate. Further, the growth in the experiment with UACC-62 melanoma was 92.3%; in the experiment on SK-MEL-28 melanoma, 69.3%; with SK-MEL-2 melanoma it was 94.7%; in the experiment with EKVX NSCLC it was 73.3%; in the experiment on SN12C renal, 82.8%; in the experiment with UO-31 renal it was 73%. In addition, the growth is 109% in the experiment on TK-10 renal; 73.7% with ACHN renal; 86.5% with CAKI-1 renal; 109% with A498 renal; -78.6% (active) in the experiment on CCRF-CEM leukemia; 134% with MOLT-4 leukemia.
As for `N#Cc1c(-c2ccc(Cl)cc2)nc(NCCO)[nH]c1=O`, the growth is 102% in the experiment on HCT-15 colon; 106% in the experiment with HT29 colon; 81% in the experiment with SNB-75 CNS; 102% in the experiment with SNB-19 CNS; 98.7% in the experiment with U251 CNS; 92.4% in the experiment on PC-3 prostate. Moreover, the growth with UACC-62 melanoma is 84.4%; in the experiment with LOX IMVI melanoma, 97.3%; in the experiment on SK-MEL-28 melanoma, 112%; in the experiment with SK-MEL-2 melanoma, 94.4%; with EKVX NSCLC it was 157%; in the experiment with SN12C renal, 96.2%. Besides, the growth in the experiment on TK-10 renal is 97.9%; with ACHN renal, 101%; with CAKI-1 renal, 94.2%; with A498 renal, 125%; with CCRF-CEM leukemia it was 113%; in the experiment with MOLT-4 leukemia, 99.5%.
As to `C[C@H](C(=O)Nc1ccc(S(N)(=O)=O)cc1)S(=O)(=O)c1ccccc1`, the growth with HCT-15 colon was 98.1%; in the experiment on HT29 colon, 107%; with SNB-75 CNS, 96.9%; in the experiment on SNB-19 CNS, 95.5%; in the experiment with U251 CNS, 97.5%; in the experiment on PC-3 prostate, 101%. The growth with UACC-62 melanoma was 102%; in the experiment on LOX IMVI melanoma, 98%; in the experiment with SK-MEL-28 melanoma it was 115%; in the experiment with SK-MEL-2 melanoma, 102%; with EKVX NSCLC, 98.3%; with SN12C renal, 101%. Moreover, the growth with UO-31 renal is 85.8%; with TK-10 renal, 95.4%; in the experiment with ACHN renal, 98.9%; with CAKI-1 renal it was 95.2%; in the experiment on A498 renal, 106%; in the experiment on CCRF-CEM leukemia it was 105%. The growth in the experiment on MOLT-4 leukemia was 105%.
Turning to `CC(C)c1cc(C(C)C)c(S(=O)(=O)Oc2ccc(NC(=O)c3ccc(Cl)cc3)cc2)c(C(C)C)c1`, the growth is 20.2% in the experiment with HCT-15 colon; 46.6% in the experiment on HT29 colon; 64.9% in the experiment on SNB-75 CNS; 17.6% in the experiment on SNB-19 CNS; 20.9% with U251 CNS; 31.4% in the experiment on SK-MEL-5 melanoma. Moreover, the growth is 9.11% (active) with UACC-62 melanoma; 33.5% in the experiment with LOX IMVI melanoma; 56.8% in the experiment on SK-MEL-28 melanoma; 31.3% with SK-MEL-2 melanoma; 19.4% with EKVX NSCLC; 21.4% with SN12C renal. The growth is 29.9% in the experiment with UO-31 renal; 42.5% in the experiment on TK-10 renal; 15.4% with ACHN renal; 21.6% in the experiment with CAKI-1 renal; 17.7% in the experiment on A498 renal; 25.2% in the experiment on CCRF-CEM leukemia.
Consider `CCOC(=O)Cn1c(C)c(/C=N/NC(=O)c2cc3c(ccc4ccccc43)o2)c2ccccc21`, for which the growth was 11% in the experiment on HCT-15 colon; 3.63% (active) with HT29 colon; 2.97% (active) in the experiment on SNB-75 CNS; 18% in the experiment with SNB-19 CNS; 15.9% in the experiment on U251 CNS; 10.5% with PC-3 prostate. Besides, the growth in the experiment with UACC-62 melanoma is 35.4%; with LOX IMVI melanoma, 24.9%; in the experiment with SK-MEL-28 melanoma, 45.2%; in the experiment on SK-MEL-2 melanoma, 44.1%; with EKVX NSCLC, 41.1%; in the experiment with SN12C renal, 34.4%. Moreover, the growth in the experiment on UO-31 renal was 40.2%; in the experiment on TK-10 renal, 58.8%; in the experiment on ACHN renal, 28.4%; in the experiment on CAKI-1 renal, 47.1%; in the experiment on A498 renal, -6.48% (active); in the experiment with CCRF-CEM leukemia, 11.3%. Moreover, in the experiment with MOLT-4 leukemia, the growth is 18.7%.
